A selection: hits, their analogues and other compounds. The true share with any hit is near 3.3%.
Tau FP inhib: qHTS for Inhibitors of Tau Fibril Formation, Fluorescence Polarization; Microtubule-associated protein tau (Homo sapiens), P10636; K18 P301L tau heparin fibrillization, Alexa594 FP, 6 h; Potency, µM (titrated, usually from 57.7 µM), without a hit: at the highest dose activity, negative = inhibition, hits mostly inhibitors; actives 0.39% (n = 280,000); AID 1468, 2008; further: nearly all actives have a fitted effect of over 55% in size
Target sequence (P10636 561-689 P618L limits assumed): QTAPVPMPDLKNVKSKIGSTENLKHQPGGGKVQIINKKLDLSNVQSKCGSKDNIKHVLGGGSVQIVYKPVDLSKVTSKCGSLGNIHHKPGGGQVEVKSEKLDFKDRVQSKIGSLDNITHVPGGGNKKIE
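Human tau K18 […] P301L fragment, 15 uM unlabeled plus 0.24 uM Alexa 594-labeled tau (final), with compound and 20 uM heparin in 100 mM sodium acetate pH 7; 6 hr at 37 C, then Alexa 594 FP read.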
NPSR antag: qHTS Assay for Antagonists of the Neuropeptide S Receptor: cAMP Signal Transduction | Q6W5P4 | CHO-NPSR cells, cAMP TR-FRET, antagonist mode | Potency, µM (highest dose often 38.3 µM), without a hit: at the highest dose activity change, negative = inhibition, most hits filed as inhibitors | actives 1% (n = 220,000) | AID 1461, 2008; further: nearly all actives have a fitted effect of over 50% in size
Target sequence (Q6W5P4 whole entry, looked up): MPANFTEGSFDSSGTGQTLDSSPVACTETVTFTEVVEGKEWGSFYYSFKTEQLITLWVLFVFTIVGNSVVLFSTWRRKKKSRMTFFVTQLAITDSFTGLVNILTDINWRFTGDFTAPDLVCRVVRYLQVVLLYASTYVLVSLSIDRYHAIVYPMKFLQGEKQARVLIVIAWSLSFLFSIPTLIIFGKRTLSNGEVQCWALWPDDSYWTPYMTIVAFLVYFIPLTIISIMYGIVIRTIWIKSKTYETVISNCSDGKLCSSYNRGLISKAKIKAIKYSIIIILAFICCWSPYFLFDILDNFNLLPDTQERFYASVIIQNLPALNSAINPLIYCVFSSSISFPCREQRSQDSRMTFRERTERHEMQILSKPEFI
Tau ThT inhib: qHTS for Inhibitors of Tau Fibril Formation, Thioflavin T Binding | Microtubule-associated protein tau (Homo sapiens), P10636 | Potency, µM (titrated, usually from 57.4 µM), for the others: top-dose activity, negative = inhibition, most hits filed as inhibitors | recombinant tau K18 P301L, heparin-induced fibrillization, ThT fluorescence | actives 2.1% (n = 270,000); further: nearly all actives have a fitted effect of over 55% in size
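Using a mix of unlabeled (15 uM) and Alexa 594-labeled (0.24 uM) tau K18 P301L, heparin-triggered fibrillization over 6 hr at 37 C was scored by ThT fluorescence.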
Tau fluor counter: Counterscreen qHTS for Inhibitors of Tau Fibril Formation, Fluorescence Polarization; tau K18 P301L (four-repeat tau fragment) Alexa594 fluorescence, heparin fibrillization; Potency, µM (highest dose often 57.7 µM), for inactives: at the top dose activity change, negative = decrease; actives 0.93% (n = 280,000); AID 1463, 2008; further: nearly all actives have a fitted effect of over 55% in size
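Human K18 P301L tau (15 uM unlabeled plus 0.24 uM Alexa 594-labeled, final) in 100 mM sodium acetate pH 7 was mixed with compound and 20 uM heparin and incubated 6 hr at 37 C.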
Luc counter: Counterscreen for Luciferase (Kinase-Glo TM) Inhibition; Luciferin 4-monooxygenase (Photuris pensylvanica), Q27757; Kinase-Glo luciferase, ATP luminescence, 8 min; Potency, µM (titrated, usually from 38.3 µM), inactives show at the top dose activity change, negative = inhibition, usual class: inhibitors; actives 0.28% (n = 200,000); AID 1379, 2008; further: nearly all actives have a fitted effect of over 60% in size
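Light output from Kinase-Glo luciferase with luciferin and 10 uM ATP in 50 mM imidazole pH 7.2, KCl, MgCl2, Tween 20, BSA; compound pin-delivered, 8-min ambient incubation, then luminescence read.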
* = called active by the depositor; ? = inconclusive; nt = not tested or not shown; [ ] = another dose, or the depositor's remark. The call rests on the fitted dose curve; in most records, active means well fitted curve in the direction sought with a large enough effect; inconclusive means small, poorly fitted or top-dose-only effect, or another doubt; inactive means no such curve, though single readings can be large; an effect the other way counts as inactive or inconclusive. On the % scale 0 is the no-effect control and ±100 the full control effect; potency means the concentration at half of the fitted maximal effect.

SMILES	Tau FP inhib	NPSR antag	Tau ThT inhib	Tau fluor counter	Luc counter
COc1ccc(CC(=O)Nc2ccc3nc(Nc4cccc(Cl)c4)cc(C)c3c2)cc1	?	nt	?	4.5µM*[quencher]	nt
COc1ccc(Cl)cc1C(Nc1cccnc1)c1ccc2cccnc2c1O (stereo not drawn)	?	-6%	28µM*	-21%	nt
O=C(C1CCC1)N1CCCc2cc(S(=O)(=O)Nc3ccc(F)cc3)ccc21	-11%	nt	-2%	-22%	nt
COc1ccccc1OCC(O)Cn1c(=N)n(Cc2ccccc2)c2ccccc21 (stereo not drawn)	-5%	4%[46.1 µM]	6%	3%	0%
O=C(CNC(=O)c1ccc([N+](=O)[O-])cc1)c1ccccc1	1%	-5%[46.1 µM]	-15%	-3%	-3%
O=C1C(c2[nH]c3ccc(S(=O)(=O)O)cc3c2O)=Nc2ccc(S(=O)(=O)O)cc21	?	nt	8.9µM*	-22%	-3%[39.9 µM]
Cc1ccc(C)c(CN2C(=O)c3ccccc3S(=O)c3ccc(C(=O)N4CCN(c5ccccn5)CC4)cc32)c1 (stereo not drawn)	?	7.9µM*	3%	6%	3%
O=C(Nc1cc(Cl)cc(Cl)c1)c1ccc(F)c(S(=O)(=O)NC2CCCCC2)c1	7.1µM*	nt	5%	?	nt
CC(Nc1cccc2ccccc12)C(=O)N/N=C/c1ccc([N+](=O)[O-])cc1 (stereo not drawn)	?	-14%	?	7.9µM*[quencher]	1%
CCn1ncc(C(=O)Nc2ccc(S(=O)(=O)N3CCCC3)cc2)c1C	-11%	-3%[46.1 µM]	-3%	-10%	-1%
CCSc1ncc(Cl)c(C(=O)Nc2sc3c(c2C(=O)NCCCOC)CCCC3)n1	-9%	nt	-17%	-16%	nt
O=C(Nc1nc(-c2cc3ccccc3oc2=O)cs1)c1ccco1	-14%	-6%[46.1 µM]	1%	-12%	-1%
O=C1C(=O)c2ccccc2C([O-])=C1[n+]1ccccc1	-10%	-4%	?	-18%	nt
O=C(COc1ccccc1[N+](=O)[O-])N/N=C/c1ccc(O)c([N+](=O)[O-])c1	7%	-23%	?	-4%	0%
Cc1cccc(Cn2cc(C(=O)Nc3ccc(F)c(C(F)(F)F)c3)ccc2=O)c1	25µM*	nt	20%	?	nt
CCCN(CCC)C(=O)c1cc([N+](=O)[O-])cc2c1-c1ccc([N+](=O)[O-])cc1C2=C(C#N)C#N	?	20%[7.67 µM]	32µM*	?	nt
CC(/C=C1\SC(=S)N(CCCC(=O)Nc2ccc(C(=O)O)cc2)C1=O)=C\c1ccccc1	-12%	-58%	14µM*	-14%	2%
O=C(CNc1cccc2ccccc12)N/N=C/c1ccc(C(=O)O)cc1	10%	3%	?	-18%	-1%
CCN1C(=O)/C(=C\c2ccc(-c3ccc([N+](=O)[O-])cc3OC)o2)SC1=Nc1cccc(C(=O)O)c1	-17%	-37%	14µM*	?	-9%
Cc1ccc(-n2ncc3c(Nc4cccc(Cl)c4)ncnc32)c(C)c1	25µM*	nt	3%	?	nt
COC(=O)c1cc2c(-c3ccccc3)c(C)c3ccccn3c-2c1C(=O)OC	15%	?	16µM*	?	1%
COc1ccc(OC)c(Nc2nc(-c3sc(NC(=O)CC(C)C)nc3C)cs2)c1	-5%	-14%[46.1 µM]	?	13µM*[quencher]	-1%
COC(=O)C1=C(C(=O)OC)SC(=C2C(=S)C(C)(C)N(C(=O)C3CC3)c3ccccc32)S1	?	13µM*	2.5µM*	?	17%
CC(=O)Nc1ccc(Nc2nc(C)c([N+](=O)[O-])c(Nc3ccccc3)n2)cc1	18%	12%	8.9µM*	?	-1%
CCN(CC)c1cc(C)c2cc(NC(=O)c3cccc(F)c3)ccc2n1	16%	nt	?	32µM*[quencher]	nt
SMILES	Tau FP inhib	NPSR antag	Tau ThT inhib	Tau fluor counter	Luc counter
CCC(=O)N1CCN(c2ccc(NC(=S)NC(=O)COc3ccccc3)cc2)CC1	-7%	-6%	?	-21%	6%
COc1cccc(C(=O)Nc2ccc(NC(C)=O)cc2)c1	4%	-1%[46.1 µM]	-8%	-4%	-7%
COc1ccc(OC)c(Nc2nc(-c3sc(C)nc3C)cs2)c1	?	?	14µM*	?	-3%
Cc1cc(C)c(O)c(N)c1	-17%	-4%	22µM*	-25%	-5%
CC(=O)N(C1=C(Cl)C(=O)c2ccccc2C1=O)C1CCCCC1	-14%	6.3µM*	4µM*	?	nt
COc1ccc(Nc2nc(-c3ccc(C)cc3)nc3ccccc23)c(OC)c1	-1%	nt	?	7.9µM*[quencher]	nt
COc1cc(/C=C/C(=O)N2CCCCC2=O)cc(OC)c1OC	?	nt	11µM*	-15%	2%
N#CNC(=Nc1ccc(Cl)cc1)Oc1ccccc1	-5%	-18%	nt	-12%	nt
COc1cccc(NC(=O)CN(C)S(=O)(=O)c2cccs2)c1	7%	nt	-2%	-9%	nt
CCN(Cc1ccccc1)Cc1c(O)ccc2c(=O)c(-c3ccc(Cl)cc3)coc12	-6%	nt	-5%	-5%	nt
COc1ccc(C)cc1NC(=O)NCc1cccn1Cc1ccccc1	-6%	nt	1%	-16%	nt
CC1=CC(C)(C)Nc2ccc(OS(=O)(=O)c3ccc(C)cc3)cc21	?	?	8.9µM*	5µM*[quencher]	-6%
C[C@@H]1CC[C@@]2(OC1)OC1CC3C4CC=C5CC(O)CCC5(C)C4CCC3(C)C1[C@@H]2C (stereo partly drawn)	?	nt	-9%	-13%	3%
O=C(Nc1ccccc1F)Nc1cccc2ccc(O)cc12	?	-16%	16µM*	14µM*[quencher]	nt
O=C(N/N=C/c1ccc(Sc2ccccn2)o1)c1cc2ccccc2cc1O	-1%	-17%[46.1 µM]	14µM*	?	-2%
Cc1cccc(N2CCN(C(=O)CN3C(=O)COc4ccc(S(=O)(=O)N5CCC(C)CC5)cc43)CC2)c1C	3%	nt	-6%	-3%	nt
COc1cc(/C=N/NC(=O)c2cc(-c3ccccc3)sc2N)cc(OC)c1OC	?	-32%	nt	13µM*[quencher]	nt
Fc1ccccc1N=C1NN=C(c2ccccc2)CS1	?	-8%	22µM*	?	-3%
C/C(=N/NC(=O)c1cc(O)c(O)c(O)c1)c1ccc([N+](=O)[O-])cc1	3%	-9%	3.5µM*	?	1%
COc1ccc(NC(=O)CN(C)S(=O)(=O)c2ccc3[nH]c4c(c3c2)CCCC4)cc1OC	15%	nt	-15%	?	nt
O=[N+]([O-])c1ccc(C(c2sc3nc(-c4ccco4)nn3c2O)N2CCC3(CC2)OCCO3)cc1 (stereo not drawn)	-3%	nt	-11%	-6%	nt
CN(CC(=O)NCc1ccc(Cl)cc1)S(=O)(=O)c1ccc2c(c1)c(=O)n(C)c(=O)n2C	-4%	nt	8%	-2%	nt
COc1cccc(CNc2cnc3ccccc3c2)c1O	10%	28%[46.1 µM]	?	?	-4%
Cc1ccc(-n2ncc(C(=O)NCCN3CCc4ccccc4C3)c2C2CCN(C(=O)OC(C)(C)C)CC2)cc1	6%	nt	-13%	-11%	nt
Cn1cnc2c(N3CCCCC3)nccc21	-3%	1%[46.1 µM]	-3%	2%	0%

High-throughput results (PubChem BioAssay)
